Shown are actives, neighbours in structure and some others; about 2.3% of the full set was active somewhere.
M1 ag parental – nonselective activator or artifact in parental CHO-K1 cells; Fluo-8 calcium fluorescence; scaled to maximal ATP response, vehicle zero; activation, % at 3 µM; 0.48% of 360,000 active; in the data active = activation above about 15%;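 note: untransfected CHO-K1 host cells lacking M1 receptor as counterscreen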
CHRM1 agonist – activates human CHRM1 receptor. P11229. CHO-K1 hM1, Fluo-8 calcium fluorescence, agonist mode; 0% DMSO, 100% acetylcholine EC100. activation, % at 3 µM. 0.33% of 360,000 active;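 active = activation above the run's mean compound activation plus 3 SD, cut at about 16% in these data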;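 note: peak over basal fluorescence ratio within a 140 s kinetic read after compound addition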
Target sequence (P11229 whole entry, looked up): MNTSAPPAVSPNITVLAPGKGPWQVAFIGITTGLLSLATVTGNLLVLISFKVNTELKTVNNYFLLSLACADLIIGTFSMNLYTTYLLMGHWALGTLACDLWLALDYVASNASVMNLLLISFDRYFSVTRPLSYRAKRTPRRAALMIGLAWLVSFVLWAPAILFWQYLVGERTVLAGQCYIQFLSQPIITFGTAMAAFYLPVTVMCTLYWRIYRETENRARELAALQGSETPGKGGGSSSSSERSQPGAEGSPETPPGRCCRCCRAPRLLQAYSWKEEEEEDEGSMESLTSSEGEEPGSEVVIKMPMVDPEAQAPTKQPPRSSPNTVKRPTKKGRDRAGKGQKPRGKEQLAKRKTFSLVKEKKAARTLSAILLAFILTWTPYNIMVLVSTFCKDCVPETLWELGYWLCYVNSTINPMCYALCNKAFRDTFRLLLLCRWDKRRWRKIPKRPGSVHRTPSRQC
CHRM1 PAM – human CHRM1 positive allosteric modulation | AID 588819 | P11229 | 0.088% of 360,000 active | CHO-K1 hM1, Fluo-8 calcium fluorescence, ACh EC20; 0% = ACh EC20, 100% = maximal ACh | activation, % at 3 µM; in the data active = activation above about 19%, passing the limit was not always enough
CHO-K1 Ca antag – counter-screen for M1 antagonists: effect in parental CHO-K1 cells; ATP-induced calcium, Fluo-8 fluorescence; inhibition, % at 3 µM; 0.6% of 360,000 active; AID 602250;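 active = inhibition above a per-plate cutoff, the plate's mean sample inhibition plus 3 SD, cut at about 24% in these data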;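 note: 0% = DMSO plus EC80 ATP and 100% = DMSO alone without ATP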
CHRM1 antagonist – human CHRM1 antagonism; P11229; CHO-K1 hM1, Fluo-8 calcium fluorescence, ACh EC80 antagonist; inhibition, % at 3 µM; 1.3% of 360,000 active; AID 588852;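 active = percent inhibition above its own plate's cutoff, namely the mean of that plate's compound wells plus 3 SD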;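 note: peak over basal fluorescence ratio during 140 s after agonist addition; 0% = ACh EC80 plus DMSO and 100% = DMSO alone without agonist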
M1 PAM parental – counter-screen for M1 PAMs: effect in parental CHO-K1 cells; activation, % at 3 µM; ATP EC20, Fluo-8 calcium fluorescence; 0% at ATP EC20, 100% at ATP max; 0.02% of 360,000 active;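 active = activation above the run cutoff, the mean activation of all test compounds plus 3 SD, cut at about 40% in these data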;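 note: peak over basal fluorescence ratio in a 140 s read after ATP addition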
* = called active by the depositor.

SMILES	M1 ag parental	CHRM1 agonist	CHRM1 PAM	CHO-K1 Ca antag	CHRM1 antagonist	M1 PAM parental
N#Cc1ccccc1S(=O)(=O)N1CCN(C(=O)[C@@H]2CCCN2C(=O)c2cccs2)CC1	0.1	-4.4	-10.0	8.0	33.4*	-10.2
CC(C)CNC(=O)CSc1ccc(S(=O)(=O)N2CCN(C)CC2)cn1	-0.2	-4.2	-5.7	-8.3	18.1	-10.5
O=C(NCC(=O)N1CCN(c2ccccc2)CC1)c1ccc(Cl)cc1	-0.2	-1.6	3.0	0.9	68.7*	-7.9
CSc1cccc(NS(=O)(=O)c2ccc3c(c2)CCN3C(C)=O)c1	18.4*	-3.1	-15.2	29.1*	31.1	-28.6
CCN(CC(=O)Nc1ccc(NC(C)=O)cc1)C(=O)c1c(C)nn(-c2ccc(F)cc2)c1Cl	4.4	-2.7	-11.8	-7.1	29.7	-9.7
CCCC(O)(c1ccccc1)C(CN1CCOCC1)c1ccccc1 (configuration not stated)	0.2	-4.5	10.8	-26.9	-16.2	13.0
Cc1nc2c(OCc3ccc(C#N)cc3)cccn2c1N(C)Cc1cccs1	5.1	-2.4	-24.9	2.5	44.8*	-6.0
Cc1cc(C)c(S(=O)(=O)N2CCCC(C(=O)NCc3cccnc3)C2)c(C)c1 (configuration not stated)	6.8	-4.3	-15.9	-7.2	34.2*	2.8
CCCOC1CCCN(Cc2nc(-c3cnccn3)no2)C1 (configuration not stated)	0.1	0.5	-2.4	-6.1	4.4	-8.9
O=c1c2cc(Br)ccc2nc(-c2cccc(C(F)(F)F)c2)n1O	8.0	25.1*	0.0	-25.8	-4.5	17.6
Cc1cccc(N(C(=O)Nc2ccc(Cl)cc2)C2=NCC(C)S2)n1 (configuration not stated)	15.2*	-6.9	-3.8	11.0	17.8	2.9
O=C(COC(=O)C1CC2C=CC1C2)Nc1ccc([N+](=O)[O-])cc1 (configuration not stated)	4.2	4.1	-6.0	-8.3	7.2	-0.9
O=C(c1ccco1)N1CCN(CC2CC3C=CC2C3)CC1 (configuration not stated)	0.7	-4.8	-12.4	-1.2	29.4*	7.5
Cc1ccccc1-n1nnnc1SCC(=O)c1c(N)n(C2CC2)c(=O)[nH]c1=O	0.7	9.8	15.2	5.6	-5.8	14.6
O=C(CC(c1ccccc1O)N1CCCCC1)N1CCCCC1 (configuration not stated)	-0.2	-5.9	-22.6	-0.7	69.8*	-2.4
CN(Cc1ccccc1OCCO)CC1CCCN(CCc2ccc(Cl)cc2)C1 (configuration not stated)	0.5	-9.3	-27.7	12.5	51.2*	-7.8
COc1cc(N2C(=O)c3ccccc3C2=O)c(Cl)cc1C(=O)OCC(=O)NCc1ccco1	0.2	-4.9	-6.1	28.2*	-28.7	-8.9
COc1ccc2ccccc2c1CNC(C)c1ccccc1 (configuration not stated)	0.9	-1.0	18.9	4.1	-22.8	-12.1
COC(=O)c1c(NC(=O)c2cccc([N+](=O)[O-])c2)sc(C(N)=O)c1C	-0.7	-4.2	-6.3	28.6*	9.0	-9.6
O=C(NNC(=O)C1CCCC1)c1cc([N+](=O)[O-])cc([N+](=O)[O-])c1	-0.2	-0.5	10.6	1.1	-0.2	3.8
COc1ccc(CCNC(=O)/C(C#N)=C2\N=C(NC(=O)c3ccco3)c3ccccc32)cc1	0.7	0.6	5.0	-6.6	-10.8	13.7
Cc1c(C(=O)OCC[N+]2(C)CCCCC2)oc2ccccc12	0.1	-13.7	-34.7	-5.2	54.5*	16.7
Cc1ccc(NCC(=O)Nc2c(C)n(C)n(-c3ccccc3)c2=O)cc1S(=O)(=O)N(C)C	-0.2	-1.5	14.9	5.7	-22.6	-8.3
COc1ccc(OC)c(N(CC(=O)NCC2CCCO2)S(=O)(=O)c2ccccc2)c1 (configuration not stated)	0.6	-0.5	0.9	-1.8	0.2	2.4
Cc1sc2ncnc(N3CCN(S(=O)(=O)c4ccc(C(C)(C)C)cc4)CC3)c2c1C	0.4	0.9	9.2	-6.8	-2.6	-1.5
COCCCn1c(=O)c2ccccc2n(CC(=O)NC2CCCCC2)c1=O	1.6	-4.5	15.0	-20.3	-17.6	15.4
COc1ccc2sc(N(CCN(C)C)C(=O)c3ccc4ccccc4c3)nc2c1	0.1	19.8*	5.4	4.8	-6.1	13.4
CCCOC(=O)c1cccc(Nc2nc(-c3cccnc3)nc3ccccc23)c1	3.8	-4.8	-18.2	0.9	34.4*	6.7

Source: PubChem (The Scripps Research Institute Molecular Screening Center)
